The values below come from PubChem BioAssay (NCI).

Values joined by “and” are separate entries in the source; they are usually repeats but may differ in a detail not shown here. Equal values may be shown once. The panel holds about 83,000 compounds, 20% with a hit somewhere; the sample as a whole holds those more often.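 Results are percent growth after 48 hours of single-concentration exposure. 100 means growth as in untreated cells, lower positive values show inhibition; negative values down to -100 show cell death.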 Values without a mark were called inactive. Active and inactive are the calls of the source. How the source made its calls: active means growth percent below 10; inactive means the rest.

The assay concerns MDA-MB-468 breast. Description: NCI-60 one-dose screen, 48 h (100 = growth as untreated, 0 = no growth, -100 = all killed). The conditions noted are these: 10 µM unless noted.
In the case of `COC(=O)Nc1cccc(Cl)c1OC`, the growth is 90.1%. Regarding `O=C(c1ccccc1)c1cc2ccccc2oc1=O`, the growth is 97.3%. `CC(C)(C)c1nn(-c2ccccc2)c2c1C(=O)CSC(c1ccccc1Cl)N2` (configuration not stated): the growth is 19.8%. Under `Fc1ccc(-c2nnc(N3CCOCC3)c3ccccc23)cc1` stands 98.8%; under `Nc1nc(-c2ccc(F)cc2)cc(-c2cnn(-c3ccccc3)n2)n1`, 104%; under `O=C1CC23OC4ON=C(Br)C4C2C(O)c2ccccc2N13` (configuration not stated), 106%.

With `CN(C)C(=O)Nc1nc2cc(Cl)c(Cl)cc2[nH]1`, the growth is -13.4% (active). As to `O=C(CCCN1CCC(O)(c2ccc(Br)cc2)CC1)c1ccc(F)cc1`, the growth was 49.2%. In the case of `NNc1ncnc2nc[nH]c12` it was 36.8%. In the case of `O=S1(=O)OC(c2ccc(O)c(Cl)c2)(c2ccc(O)c(Cl)c2)c2ccccc21`, the growth is 114%. `CCCCCCCCCCCCCCCC1=NCC[N+]1(CCO)CCO`: the growth is 55.2%. In the case of `COC(=O)C(=C\c1ccc2c(c1)OCO2)/C(=C/c1ccc2c(c1)OCO2)C(=O)OC` it was 111%; in that of `COc1cc2cn3c4ccc(O)cc4[nH]c(=O)c3c2cc1OC`, -27.4% (active). In the case of `CNCCCC12CCC(c3ccccc31)c1ccccc12` it was 29.4%; in that of `COc1cc2c(cc1O)CC[C@@H]1[C@@H]2CC[C@]2(C)[C@@H](OCCN(C)C)CC[C@@H]12`, 19.3%; in that of `Cc1ccc(=O)[nH]n1`, 103% and 104%. Under `c1cc2c(cc1-c1cnc3nonc3n1)OCO2` stands 84.6%.
